Experiment [1] in a line: small molecules captured by biotinylated probe aFSTL3 – biochemical, small-molecule microarray, fluorescence 635/667, stem cell growth factor project, primary screen (AID 1064).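 Also: measures binding of the biotinylated anti-FSTL3 antibody to printed compounds.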 Conditions: higher = more signal.
Experiment [2] can be described thus: binders from COS7 lysate, DM2A8 probe, primary screen, torsin A project, cell lysate, small-molecule microarray, fluorescence 635/667 (AID 1065). To be noted: higher = more signal, COS7 lysate expressing mutant human TOR1A.
The nature of experiment [3]: small molecules captured by biotinylated probe aFGF2 – biochemical, small-molecule microarray, fluorescence 635/667, stem cell growth factor project, primary screen (AID 1067).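 Also: measures binding of biotinylated aFGF2 protein to printed compounds on slides; z-score merges feature fluorescence and signal-to-noise across triplicate slides.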 Conditions: higher = more signal.
A short description of experiment [4]: small molecules captured by biotinylated probe aFGF10 – biochemical, small-molecule microarray, fluorescence 635/667, stem cell growth factor project, primary screen (AID 1071).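 Also: score merges 667 nm spot intensity and signal to noise from triplicate slides.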 Conditions: higher = more signal.
Experiment [5] addresses Neurogenic locus notch homolog protein 2 (Homo sapiens) (UniProt Q04721). Description: small molecules binding Notch2 protein – biochemical, small-molecule microarray, 635 nm fluorescence, stem cell growth factors, primary screen (AID 1073). To be noted: higher = more signal.
Experiment [6] deals with Pro-neuregulin-1, membrane-bound isoform (Homo sapiens) (UniProt Q02297). Description: small molecules binding neuregulin-1 protein – biochemical, small-molecule microarray, fluorescence 635/667, psychiatric disease protein project, primary screen (AID 1075).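 Also: score combines 667 nm spot fluorescence with signal to noise.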 To be noted: NRG1 binding, 635 nm fluorescence, higher = more signal.
Experiment [7] concerns Neuregulin-1 EGF-like domain. Description: small molecules binding NRG1 EGF domain – biochemical, small-molecule microarray, 635 nm fluorescence, primary screen (AID 1081).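 Also: binding of the protein to compounds printed on small-molecule microarray slides.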 To be noted: higher = more signal.
The nature of experiment [8]: FRG1 expression reporter modulators in myotubes – cell-based, C2C12 myotubes, firefly/Renilla luciferase, luminescence, FRG1 inhibition for FSHD, primary screen (AID 1084). To be noted: FRG1 promoter luciferase, higher = more signal, called active from +8 up or from −8 down.
A short description of experiment [9]: small molecules captured by biotinylated probe aFST – biochemical, small-molecule microarray, fluorescence 635/667, stem cell growth factor project, primary screen (AID 1086).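 Also: score merges 667 nm fluorescence with signal-to-noise of each printed compound spot.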 Conditions: higher = more signal.
The nature of experiment [10]: binders of probe aHhip on microarray, primary screen, stem cell growth factor project, biochemical, small-molecule microarray, fluorescence 635/667 (AID 1087).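 Also: score merges spot fluorescence at 667nm with spot signal to noise ratio.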 Conditions: higher = more signal.
Experiment [11] deals with PRMT1 (protein arginine N-methyltransferase 1). Description: small molecules binding arginine methyltransferase PRMT1 – biochemical, small-molecule microarray, 635 nm fluorescence, primary screen (AID 1088).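 Also: binding of Prmt1 protein to compounds spotted on small-molecule microarray slides.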 Conditions: higher = more signal.
A short description of experiment [12]: growth effects on S. cerevisiae YJM789 – YJM789 clinical isolate, OD600, 24 h, basal, primary screen (AID 1089).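 Also: growth of clinical yeast isolate S. cerevisiae YJM 789 seeded 1000 cells per well; test concentration not given here.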 Conditions: higher = more signal, called active from +8 up or from −8 down.
Experiment [13] in a line: S. pombe growth modifiers, basal conditions – strain 972, OD600, 24 h, no modulator, primary screen (AID 1090).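 Also: basal condition with compound alone and no growth modifier present; test concentration not given here.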 Conditions: S. pombe 972 growth, higher = more signal, called active from +8 up or from −8 down.
Experiment [14] is described as follows: budding yeast growth modifiers under rapamycin – strain BY4716, OD600, 96 h, primary screen (AID 1091). Also: test concentration not given here. Conditions: S. cerevisiae BY4716 + rapamycin, higher = more signal, called active from +8 up or from −8 down.
The target in experiment [15] is Torsin-1A-interacting protein 2 (Homo sapiens) (UniProt Q8NFQ8). Description: small molecules binding lysate-expressed LULL1 – cell lysate, human LULL1 lysate, 635/667 nm fluorescence, primary screen (AID 1092).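 Also: probe is lysate of COS7 cells overexpressing human LULL1; score merges per-feature 667 nm fluorescence with signal-to-noise.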 Conditions: small-molecule microarray, hLULL1 lysate binding, 635 nm fluorescence; higher = more signal.
A short description of experiment [16]: optical density change of DRC41 E. coli – strain DRC41, OD650, 24 h, E. coli filamentation project, primary screen (AID 1093).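 Also: MC1000 strain lacking acrAB efflux and sulA so SOS filamentation is blocked; test concentration not given here.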 Conditions: E. coli DRC41 growth, higher = more signal, called active from +8 up or from −8 down.
A short description of experiment [17]: probe aLefty2 binding to arrayed compounds – biochemical, biotinylated probe, 635/667 nm fluorescence, primary screen (AID 1094).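 Also: score merges spot fluorescence near 667 nm with spot signal-to-noise ratio.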 To be noted: small-molecule microarray, higher = more signal.
Experiment [18] deals with Noggin (protein binding on small-molecule microarray). Description: small molecules binding Noggin protein – biochemical, 635/667 nm fluorescence, primary screen (AID 1095).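 Also: score merges 667 nm feature fluorescence with signal to noise over triplicate slides.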 Conditions: 635 nm fluorescence, higher = more signal.
Experiment [19] deals with Neurogenic locus notch homolog protein 3 (Homo sapiens) (UniProt Q9UM47). Description: small molecules binding NOTCH3 protein – biochemical, 635/667 nm fluorescence, primary screen (AID 1096). Conditions: small-molecule microarray, 635 nm fluorescence, higher = more signal.
Sequence of Neurogenic locus notch homolog protein 3 (Homo sapiens) (Q9UM47 whole entry, looked up): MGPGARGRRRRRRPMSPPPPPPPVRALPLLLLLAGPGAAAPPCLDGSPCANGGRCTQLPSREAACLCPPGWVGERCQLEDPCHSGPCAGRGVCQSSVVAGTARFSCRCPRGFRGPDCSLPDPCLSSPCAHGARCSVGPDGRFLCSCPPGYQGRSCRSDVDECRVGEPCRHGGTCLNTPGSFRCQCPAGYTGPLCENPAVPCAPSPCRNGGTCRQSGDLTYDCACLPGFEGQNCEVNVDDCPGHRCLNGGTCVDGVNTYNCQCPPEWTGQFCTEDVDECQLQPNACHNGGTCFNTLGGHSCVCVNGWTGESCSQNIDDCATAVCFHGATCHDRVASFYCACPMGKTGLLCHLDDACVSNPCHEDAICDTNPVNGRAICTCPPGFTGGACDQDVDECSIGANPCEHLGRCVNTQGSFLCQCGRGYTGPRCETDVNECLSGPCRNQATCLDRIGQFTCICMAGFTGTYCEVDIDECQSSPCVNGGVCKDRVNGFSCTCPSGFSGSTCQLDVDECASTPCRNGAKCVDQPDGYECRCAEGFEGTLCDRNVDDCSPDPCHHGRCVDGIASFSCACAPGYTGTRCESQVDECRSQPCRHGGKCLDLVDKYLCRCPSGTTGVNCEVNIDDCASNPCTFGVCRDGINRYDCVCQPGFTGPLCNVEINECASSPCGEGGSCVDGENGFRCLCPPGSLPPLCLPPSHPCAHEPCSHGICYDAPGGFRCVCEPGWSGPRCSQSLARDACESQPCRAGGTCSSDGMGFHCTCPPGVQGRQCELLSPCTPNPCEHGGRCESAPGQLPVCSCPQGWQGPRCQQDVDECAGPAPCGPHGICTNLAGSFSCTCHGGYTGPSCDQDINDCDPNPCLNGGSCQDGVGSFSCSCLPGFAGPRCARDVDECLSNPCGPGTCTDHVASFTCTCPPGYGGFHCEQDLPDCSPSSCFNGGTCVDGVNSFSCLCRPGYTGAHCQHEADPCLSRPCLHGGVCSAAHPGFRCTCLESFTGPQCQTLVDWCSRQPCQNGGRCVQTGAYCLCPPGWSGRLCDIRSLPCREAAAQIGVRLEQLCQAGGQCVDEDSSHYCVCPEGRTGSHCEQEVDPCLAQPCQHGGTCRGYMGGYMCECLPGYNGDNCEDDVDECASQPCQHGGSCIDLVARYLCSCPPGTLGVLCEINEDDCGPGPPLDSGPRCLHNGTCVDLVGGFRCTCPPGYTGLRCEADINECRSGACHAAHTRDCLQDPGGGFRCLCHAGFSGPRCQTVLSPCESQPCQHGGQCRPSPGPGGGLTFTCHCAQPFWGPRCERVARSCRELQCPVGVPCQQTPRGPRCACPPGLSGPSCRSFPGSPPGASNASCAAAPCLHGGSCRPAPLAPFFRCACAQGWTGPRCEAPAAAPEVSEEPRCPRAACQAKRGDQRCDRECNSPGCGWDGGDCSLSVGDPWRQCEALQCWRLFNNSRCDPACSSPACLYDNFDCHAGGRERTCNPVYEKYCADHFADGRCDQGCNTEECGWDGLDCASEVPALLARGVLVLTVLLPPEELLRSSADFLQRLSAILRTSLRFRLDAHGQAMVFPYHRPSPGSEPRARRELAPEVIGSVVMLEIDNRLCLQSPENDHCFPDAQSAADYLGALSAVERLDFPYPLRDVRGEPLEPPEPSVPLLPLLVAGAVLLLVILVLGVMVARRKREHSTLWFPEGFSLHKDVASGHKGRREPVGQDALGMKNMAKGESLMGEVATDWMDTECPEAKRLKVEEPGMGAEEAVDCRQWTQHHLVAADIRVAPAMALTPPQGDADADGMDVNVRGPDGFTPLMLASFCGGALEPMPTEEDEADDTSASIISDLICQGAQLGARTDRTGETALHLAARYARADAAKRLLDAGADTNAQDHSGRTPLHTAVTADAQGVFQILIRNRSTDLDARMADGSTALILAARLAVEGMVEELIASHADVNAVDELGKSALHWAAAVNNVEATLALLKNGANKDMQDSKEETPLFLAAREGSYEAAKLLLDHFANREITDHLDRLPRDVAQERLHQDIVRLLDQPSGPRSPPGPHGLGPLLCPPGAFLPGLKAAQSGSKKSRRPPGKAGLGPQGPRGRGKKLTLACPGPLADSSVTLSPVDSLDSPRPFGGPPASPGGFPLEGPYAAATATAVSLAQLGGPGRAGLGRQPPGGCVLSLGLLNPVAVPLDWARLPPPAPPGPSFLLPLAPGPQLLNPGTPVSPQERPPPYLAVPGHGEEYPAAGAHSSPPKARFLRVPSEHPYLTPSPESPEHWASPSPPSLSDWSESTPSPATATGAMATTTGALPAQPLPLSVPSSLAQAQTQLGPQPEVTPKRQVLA
Experiment [20] in a line: probe aEGFR binding to arrayed compounds – biochemical, biotinylated probe, 635/667 nm fluorescence, primary screen (AID 1097).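 Also: probe is a biotinylated anti-EGFR antibody binding compounds printed on slides; score combines fluorescence near 667 nm and signal to noise of each spot.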 Conditions: small-molecule microarray, higher = more signal.

Our source for the composite z-score and z-score values is PubChem BioAssay.

Active and inactive are the calls of the source.

Sequence of Neurogenic locus notch homolog protein 2 (Homo sapiens) (Q04721 whole entry, looked up, canonical isoform): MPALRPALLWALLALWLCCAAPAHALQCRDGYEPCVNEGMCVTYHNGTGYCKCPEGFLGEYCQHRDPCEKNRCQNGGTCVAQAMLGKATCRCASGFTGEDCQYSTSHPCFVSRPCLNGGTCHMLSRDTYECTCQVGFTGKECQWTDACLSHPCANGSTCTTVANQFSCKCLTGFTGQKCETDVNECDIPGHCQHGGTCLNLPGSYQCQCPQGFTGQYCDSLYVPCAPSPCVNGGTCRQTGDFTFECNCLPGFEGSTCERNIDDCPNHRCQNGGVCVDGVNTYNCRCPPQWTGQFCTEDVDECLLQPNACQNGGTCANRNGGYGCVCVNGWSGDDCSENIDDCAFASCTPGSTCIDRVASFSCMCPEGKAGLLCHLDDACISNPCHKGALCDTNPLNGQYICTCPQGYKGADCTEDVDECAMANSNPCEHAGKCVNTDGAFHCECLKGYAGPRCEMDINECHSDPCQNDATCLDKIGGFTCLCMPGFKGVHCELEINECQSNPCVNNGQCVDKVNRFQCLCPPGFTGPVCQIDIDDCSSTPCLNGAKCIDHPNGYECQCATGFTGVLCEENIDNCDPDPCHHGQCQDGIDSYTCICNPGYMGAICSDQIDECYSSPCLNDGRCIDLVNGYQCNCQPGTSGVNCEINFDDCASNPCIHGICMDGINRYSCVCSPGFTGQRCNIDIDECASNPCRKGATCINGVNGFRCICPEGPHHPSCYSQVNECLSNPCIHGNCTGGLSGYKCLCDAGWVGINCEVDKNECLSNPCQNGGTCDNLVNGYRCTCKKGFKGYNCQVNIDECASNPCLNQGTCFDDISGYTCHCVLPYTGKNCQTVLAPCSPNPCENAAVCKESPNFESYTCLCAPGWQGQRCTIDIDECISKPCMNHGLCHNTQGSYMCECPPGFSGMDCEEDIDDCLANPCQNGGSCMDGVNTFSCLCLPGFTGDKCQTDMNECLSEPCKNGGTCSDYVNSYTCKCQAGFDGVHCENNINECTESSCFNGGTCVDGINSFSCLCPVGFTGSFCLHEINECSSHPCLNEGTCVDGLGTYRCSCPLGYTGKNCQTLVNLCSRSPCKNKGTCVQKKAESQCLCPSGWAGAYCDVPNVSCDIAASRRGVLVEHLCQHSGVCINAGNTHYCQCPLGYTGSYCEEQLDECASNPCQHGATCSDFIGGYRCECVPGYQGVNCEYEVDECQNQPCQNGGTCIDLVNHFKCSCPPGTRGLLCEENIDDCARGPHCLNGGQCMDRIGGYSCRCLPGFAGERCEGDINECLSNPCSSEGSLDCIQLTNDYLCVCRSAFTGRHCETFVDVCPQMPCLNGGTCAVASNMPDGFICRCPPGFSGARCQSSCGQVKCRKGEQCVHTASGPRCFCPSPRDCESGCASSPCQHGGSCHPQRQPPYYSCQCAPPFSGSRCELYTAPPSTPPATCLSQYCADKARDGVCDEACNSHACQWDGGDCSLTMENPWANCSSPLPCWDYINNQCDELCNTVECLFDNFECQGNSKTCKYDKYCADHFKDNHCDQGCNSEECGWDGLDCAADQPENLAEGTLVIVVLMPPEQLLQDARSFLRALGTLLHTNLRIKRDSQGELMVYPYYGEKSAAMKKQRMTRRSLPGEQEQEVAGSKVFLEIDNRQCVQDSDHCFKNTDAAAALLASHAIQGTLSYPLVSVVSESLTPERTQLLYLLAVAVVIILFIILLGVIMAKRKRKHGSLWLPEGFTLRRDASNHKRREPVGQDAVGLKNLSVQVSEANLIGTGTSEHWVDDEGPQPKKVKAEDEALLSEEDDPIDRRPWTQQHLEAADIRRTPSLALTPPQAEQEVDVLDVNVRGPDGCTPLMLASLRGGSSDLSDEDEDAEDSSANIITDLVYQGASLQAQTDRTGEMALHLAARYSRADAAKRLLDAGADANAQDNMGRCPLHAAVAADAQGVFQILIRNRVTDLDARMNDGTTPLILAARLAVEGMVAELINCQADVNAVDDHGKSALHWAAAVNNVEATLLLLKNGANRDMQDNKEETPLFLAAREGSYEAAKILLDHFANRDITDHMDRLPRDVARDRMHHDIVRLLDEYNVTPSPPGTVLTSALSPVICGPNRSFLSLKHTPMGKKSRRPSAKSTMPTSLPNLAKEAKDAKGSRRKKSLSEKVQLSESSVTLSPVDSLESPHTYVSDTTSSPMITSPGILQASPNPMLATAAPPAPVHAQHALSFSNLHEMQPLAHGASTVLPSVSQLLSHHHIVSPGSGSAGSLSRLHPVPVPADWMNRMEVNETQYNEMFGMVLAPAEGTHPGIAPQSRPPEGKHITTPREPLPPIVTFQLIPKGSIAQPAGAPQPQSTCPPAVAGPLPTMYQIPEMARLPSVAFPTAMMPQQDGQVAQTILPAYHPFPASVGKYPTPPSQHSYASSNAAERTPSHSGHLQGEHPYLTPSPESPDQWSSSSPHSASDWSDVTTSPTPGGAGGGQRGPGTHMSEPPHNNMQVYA

Take `CCCCC=C[C@@H](NC(=O)c1ccc(C(F)(F)F)cc1)c1ccccc1`: the composite z-score in experiment [1] was 0.385; in experiment [2], 0.0374; in experiment [3] it was -0.0583; in [4] it was -0.0239; in experiment [5], -0.955; in [6] it was 0.297. Also, the composite z-score was -0.444 in [7]; -0.392 in experiment [9]; 0.449 in experiment [10]; -0.461 in experiment [11]; 0.748 in experiment [15]; -0.0285 in experiment [17]. Further, the results for the composite z-score in [18], in experiment [19] and in experiment [20] were -0.905, -0.76 and -0.566, respectively. For the same compound, the z-score in [8] was 1.02 (inactive); in [12], -0.27 (inactive); in experiment [13], -8.36 (active); in experiment [14], -1.79 (inactive); in experiment [16], -1.07 (inactive).

Take `COc1cc2c(cc1O)C(c1ccc(CN3CCCC3)cc1)N(Cc1ccc([N+](=O)[O-])o1)CC2` (stereo not given): the composite z-score in experiment [1] was -0.649; in experiment [2] it was -0.533; in experiment [3] it was -0.158; in [4], 0.0497; in [5], 0.345; in [6], 2.15. The composite z-score in experiment [7] was 0.936; in [9] it was -0.21; in experiment [10], -0.354; in experiment [11], -0.246; in [15], 1.65; in [17], -0.299. For the same compound, the composite z-score in [18] is -0.408; in [19] it was 0.577; in experiment [20] it was -0.227. In addition, the z-score in [8] is 1.06 (inactive); in experiment [12] it was -0.686 (inactive); in experiment [13] it was -2.48 (inactive); in experiment [14], -0.604 (inactive); in experiment [16], 0.098 (inactive).

For the compound `C=CCC(OC(C)=O)[C@@H]1[C@@H](N(Cc2ccc(-c3ccccc3)cc2)C(=O)c2cccc3ccccc23)c2cc(OCCCO)ccc2N1C(=O)c1ccc2ccccc2c1` (stereo not given in full), the composite z-score was -0.254 in [1]; -0.0509 in experiment [2]; -0.0973 in experiment [3]; 0.246 in experiment [4]; 0.045 in [5]; -0.179 in experiment [6]. Besides, the composite z-score in experiment [7] was -0.172; in experiment [9], 0.277; in [10] it was -0.0672; in experiment [11], 0.189; in experiment [15] it was 0.813; in experiment [17] it was 0.0802. The composite z-score in [18] is -0.106; in [19], -0.0403; in experiment [20], -0.136. Also, the z-score was -0.891 (inactive) in [8]; -0.521 (inactive) in experiment [12]; -0.328 (inactive) in experiment [13]; -0.569 (inactive) in [14]; -0.584 (inactive) in [16].

Regarding `C=CCOC(=O)[C@H]1[C@@H]2C(=O)O[C@@H](c3ccccc3)[C@@H](c3ccccc3)N2[C@@H](c2ccc(OCCOC(=O)[C@@H]3C[C@@H]4C(=O)N[C@@H](Cc5ccccc5)C(=O)N4[C@@H]3c3ccc(O)cc3)cc2)[C@]12C(=O)Nc1ccccc12`, the composite z-score in experiment [1] was -0.372; in experiment [2], 0.268; in experiment [3], -0.0713; in [4], 0.278; in experiment [5], 0.217; in [6] it was 0.403. Besides, the composite z-score was 1.21 in experiment [7]; -0.121 in experiment [9]; -0.0645 in [10]; 1.55 in experiment [11]; 2.13 in experiment [15]; -0.151 in experiment [17]. Moreover, the composite z-score in experiment [18] is 1.65; in [19] it was 0.758; in experiment [20] it was -0.0929. Besides, the z-score in [8] is 0.503 (inactive); in [12] it was 0.455 (inactive); in experiment [13], -0.113 (inactive); in experiment [14] it was 3.75 (inactive); in experiment [16] it was 0.0664 (inactive).

Take `Cc1ccc(S[C@]2(C(=O)NCCN3CCOCC3)CC(=O)N(C3CCCCC3)[C@@H]2c2ccc(CO)cc2I)cc1`: the composite z-score in [1] was -1.01; in experiment [2] it was 0.866; in experiment [3] it was -0.0687; in [4], 0.841; in experiment [5], 0.955; in [6], 1.61. Moreover, the composite z-score was 1.22 in experiment [7]; 0.259 in experiment [9]; -0.279 in experiment [10]; 1.53 in experiment [11]; 3.23 in [15]; -0.0512 in [17]. In addition, the composite z-score was 0.824 in experiment [18], 1.07 in experiment [19] and -0.313 in experiment [20]. In addition, the z-score in experiment [8] is -2.05 (inactive); in experiment [12], -0.376 (inactive); in experiment [13], 0.174 (inactive); in experiment [14], 1.28 (inactive); in experiment [16], -0.385 (inactive).
